Screening data deposited in PubChem BioAssay by National Center for Advancing Translational Sciences (NCATS).
TGFb SMAD3 inh = qHTS for Inhibitors of TGF-b; HepG2 CAGA-GFP TGF-b/SMAD3 reporter, GFP fluorescence, 18 h; TGF-beta stimulated, 500 pg/mL final; Potency, µM (titrated, usually from 46.1 µM), without a hit: at the top dose activity, negative = inhibition, actives largely listed as inhibitors; 410,000 tested, 1.2% active; AID 588855, 2011; further: on the % scale 0 is the no-effect control and ±100 the full control effect; nearly all actives have a fitted effect of over 65% in size
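Using HEPG2 CAGA-GFP reporter cells at 1000 cells/well, we pinned test compounds, stimulated with recombinant TGF-beta (500 pg/mL final) and measured total well GFP after 18 h.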
TDP1 cell CPT = qHTS for Inhibitors of human tyrosyl-DNA phosphodiesterase 1 (TDP1): qHTS in cells in presence of CPT; chicken DT40 Tdp1-/-;hTDP1 cells + 20 nM CPT, ATP luminescence, 48 h; Potency, µM (highest dose often 46.2 µM), for inactives: at the highest dose activity change, negative = growth inhibition, hits mostly inhibitors; AID 686979, 2013; 420,000 tested, 12% active; further: on the % scale 0 is the no-effect control and ±100 the full control effect; nearly all actives have a fitted effect of over 55% in size
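Chicken DT40 Tdp1-/- cells stably complemented with human TDP1 were seeded at 400 cells/well in medium containing 20 nM camptothecin, exposed to pin-transferred compounds, and grown at 37 °C for at least 48 hr. Viability was read as ATP luminescence.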
HepG2 viability = qHTS for Inhibitors of TGF-b: Cytotox Counterscreen | 410,000 tested, 0.76% active | HepG2 CAGA-GFP viability, ATP luminescence, 18 h | Potency, µM (top dose mostly 46.1 µM), for inactives: top-dose activity change, negative = cytotoxicity, most hits filed as cytotoxic
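CellTiter-Glo luminescence gave cytotoxicity after 18 hours at 37 degrees C. The cells were HepG2 CAGA-GFP in 1% FBS DMEM, stimulated with 500 pg/mL TGF-beta after compound addition. %Activity was normalised to no-cell wells (complete cell-killing) and DMSO (no toxicity), and curves were fitted and classified.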
TDP1 cell noCPT = qHTS for Inhibitors of human tyrosyl-DNA phosphodiesterase 1 (TDP1): qHTS in cells in absence of CPT; DT40 Tdp1-/- hTDP1 cells, no CPT, ATP luminescence, 48 h; Potency, µM (top dose mostly 46.2 µM), without a hit: top-dose activity change, negative = growth inhibition, actives largely listed as inhibitors; 420,000 tested, 15% active; AID 686978, 2013; further: on the % scale 0 is the no-effect control and ±100 the full control effect; nearly all actives have a fitted effect of over 55% in size
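Compound effects on proliferation are scored in DT40 Tdp1-/-;hTDP1 cells in the absence of CPT. ATP levels (CellTiter-Glo luminescence) are recorded after a ≥48 hr, 37 °C incubation.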
ATXN viability = Viability Counterscreen for Primary qHTS for Inhibitors of ATXN expression; 400,000 tested, 0.49% active; Potency, µM (series often up to 56.7 µM), actives largely listed as cytotoxic; S2 cells (HEK-293 line with an ATXN2-luciferase reporter) viability, CellTiter-Fluor protease fluorescence, 24 h; further: nearly all actives have a fitted effect of over 40% in size
ATXN2 expr inh = Primary qHTS for Inhibitors of ATXN expression | HEK-293 ATXN2-luciferase reporter, luminescence, 24 h | Potency, µM (titrated, usually from 57 µM), for the others: at the top dose activity change, negative = inhibition, hits mostly inhibitors | 360,000 tested, 0.72% active | AID 1745845, 2022; further: on the % scale 0 is the no-effect control and ±100 the full control effect; nearly all actives have a fitted effect of over 55% in size
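ATXN2-luciferase reporter cells (luciferase flanked by upstream and downstream ATXN2 gene portions) were treated 24 h at 37 °C with compounds at up to 57 uM. SteadyGlo luminescence gave expression; GF-AFC fluorescence gave viability.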
An asterisk follows results filed as active; i = inactive; ? = inconclusive; / = not tested or not shown; [ ] = another dose, or the depositor's remark. Hits are enriched below; roughly 17% of the tested compounds scored in any of these assays. The call rests on the fitted dose curve; in most records, active means well fitted curve in the direction sought with a large enough effect; inconclusive means small, poorly fitted or top-dose-only effect, or another doubt; inactive means no such curve, though single readings can be large; an effect the other way counts as inactive or inconclusive. Potency means the concentration at half of the fitted maximal effect.

SMILES	TGFb SMAD3 inh	TDP1 cell CPT	HepG2 viability	TDP1 cell noCPT	ATXN viability	ATXN2 expr inh
Cc1ccc(C)c(NC(=O)CSc2nnc3n2CCCCC3)c1	9%	-8%	18%	-4%	i	/
CCOC(=O)c1ccccc1NC(=O)Cn1cnc2c(cnn2C(C)(C)C)c1=O	4%	?	-29%	26µM*	i	1%
O=C(CSc1nnc(NC(=O)C2CC(=O)N(c3ccccc3)C2)s1)NCc1ccco1 (centres undefined)	-1%	4%	12%	20%	i	-1%
Cc1sc2ncnc(N3CCC(C(=O)NNC(=O)COc4ccc(Br)cc4)CC3)c2c1C	-19%	?	-13%	23µM*	i	-28%
CC(N)(C(=O)O)c1ccc(P(=O)(O)O)cc1 (centres undefined)	/	-8%	/	-27%	/	/
Cc1cc(C)c2sc(N)nc2c1	6%	11%	7%	9%	i	-16%
O=C1N(Cc2cccc(Cl)c2)C[C@@H]2C[C@@H](c3cccn3-c3cccnc3)N3CCC[C@@]123	16µM*	?	-42%	21µM*	?	?
N=C(N1CCCc2ccccc21)N1CCCc2ccccc21	2%	16µM*	-1%	21µM*	i	-32%
NC(=O)CC(NC(=O)Cc1cccc2ccccc12)c1ccc(NC2CCCC2)c([N+](=O)[O-])c1 (centres undefined)	-10%	3%	4%	-12%	i	1%
CN(C)CCNc1ncnc2c1sc1nc(N3CCOCC3)c3c(c12)CC(C)(C)SC3	-2%	?	-96%	21µM*	?	20µM*
COc1ccc(CNC(=O)c2ccc3c(c2)N(Cc2cc(C)ccc2C)C(=O)CS3)cc1	-3%	?	-4%	?	i	5%
CCOc1cc(Br)cc(/C=N/NC(=O)c2cccnc2)c1O	?	0.46µM*	-27%	0.37µM*	?	?
Ic1ccc(/C=C2\C=Cc3ccccc32)cc1	-6%	?	-6%	?	/	/
CCCCN(CC)C(=O)CSc1c2c(nc3ccc(Cl)cc13)CCCC2	?	7.3µM*	-90%	16µM*	/	/
O=[N+]([O-])CC(c1ccccc1)c1c[nH]c2ccccc12 (centres undefined)	?	7.3µM*	-35%	5.8µM*	?	/
Cc1cccc(C)c1NC(=O)c1cnccn1	15%	3%	11%	2%	i	/
CCCCCCN1C[C@@H](n2cc(C3CC3)nn2)[C@H](O)C[C@@H]1c1ccccc1	-1%	-17%	-5%	?	?	19%
COc1cccc(N2CCN(C(=O)c3ccc(OC)c(S(=O)(=O)NC4CC4)c3)CC2)c1	9%	?	-48%	16µM*	i	/
Cc1cccc(C)c1NC(=O)c1nc(S(C)(=O)=O)ncc1N(Cc1ccc(C(C)(C)C)cc1)Cc1ccco1	-30%	?	-30%	?	i	14%
CCOC(=O)Cn1nc(C)c(NC(=O)COc2ccccc2)c1C	-1%	-2%	7%	?	i	-2%[11.3 µM]
O=C(COC(=O)Cn1cnc2ccccc21)Nc1cc2c(cc1Cl)C(=O)c1ccccc1C2=O	-4%	21µM*	-18%	16µM*	?	/
O=C(/C=C/Sc1ccccc1)c1ccc(Cl)cc1	8.9µM*	?	11µM*	16µM*	/	?
Cc1nc2ccccc2cc1C(=O)O	-9%	-1%	-6%	4%	i	0%
Cc1ccc(NC(=O)c2nc(S(C)(=O)=O)ncc2N(Cc2ccco2)Cc2cccs2)c(C)c1	?	?	-22%	21µM*	i	14%
O=[N+]([O-])c1ccccc1SNc1ccccc1	-2%	-28%	-29%	-28%	i	/
SMILES	TGFb SMAD3 inh	TDP1 cell CPT	HepG2 viability	TDP1 cell noCPT	ATXN viability	ATXN2 expr inh
COc1ccc(NC(C)C(=O)Nc2cccc(S(=O)(=O)N3CCOCC3)c2)cc1OC (centres undefined)	-4%	9.2µM*	-14%	8.2µM*	i	?
CCOC(=O)c1sc2nc(N3CCCC3)c3c(c2c1N)CC(C)(C)OC3	-1%	-21%	-18%	-22%	i	-7%
CCc1nc2c(OCCn3cccc3)cccn2c1N(C)C(=O)c1ccc(OC)cc1	-11%	6%	-3%	-5%	i	6%
O=C1OC2C(O)COC23OC(O)CCC13O (centres undefined)	3%	3%	6%	19%	i	10%
COc1ccc(N=Cc2ccc(N(CCC#N)CCC#N)cc2)cc1	?	5%	-7%	-19%	i	-13%
CCOC(=O)CNC(=O)CSc1nc(C(C)C)nc2c1cnn2-c1ccccc1	0%	-22%	-80%	?	i	/
Cc1cc2cc(CN(CCN(C)C)C(=S)NCc3ccco3)c(=O)[nH]c2cc1C	11%	?	-21%	13µM*	i	-16%[11.3 µM]
O=C(Nc1ccccc1)OCC1COC(c2ccccc2)(c2ccccc2)O1 (centres undefined)	-15%	1%	-3%	-2%	i	5%
O=C(COc1ccccc1Cl)Nc1nc(-c2ccncc2)cs1	-15%	15µM*	-5%	16µM*	?	0%
CC(C)C1C(=O)N(Cc2cn(Cc3ccco3)nn2)CCS(=O)(=O)N1Cc1ccc(-c2ccc(Cl)cc2)cc1 (centres undefined)	?	9.2µM*	-34%	6.5µM*	?	0%
CCCCCCCCCCCCCCCCCCCCCC(=O)Nc1ccn([C@@H]2O[C@H](CO)[C@@H](O)[C@@H]2O)c(=O)n1	/	2.7µM*	/	3.3µM*	/	/
CC(=NNC(=S)N1CCN(c2ccccn2)CC1)c1ccccn1	0%	18µM*	2%	16µM*	i	-22%
Clc1ccc(-c2cc3nc(NCc4cccc(Cl)c4)ccn3n2)cc1	?	?	-33%	26µM*	i	14%
